Measured values reported in ChEMBL document CHEMBL3433997, “St. Jude Leishmania screening dataset” (2016).

Columns and labels:
Assay type in all cases: functional
[1] = target: Solute carrier family 2, facilitated glucose transporter member 1 (Homo sapiens) (UniProt P11166); experiment: ST_JUDE_LEISH: Cytotoxicity at 2uM final concentration against transgenic Leishmania Mexicana promastigotes LmGLUT1 that are glucose transport deficient and complemented with the human glucose transporter GLUT1. Activity is measured by DNA content using SYBR green in vitro
Solute carrier family 2, facilitated glucose transporter member 1 (Homo sapiens), sequence (P11166 whole entry): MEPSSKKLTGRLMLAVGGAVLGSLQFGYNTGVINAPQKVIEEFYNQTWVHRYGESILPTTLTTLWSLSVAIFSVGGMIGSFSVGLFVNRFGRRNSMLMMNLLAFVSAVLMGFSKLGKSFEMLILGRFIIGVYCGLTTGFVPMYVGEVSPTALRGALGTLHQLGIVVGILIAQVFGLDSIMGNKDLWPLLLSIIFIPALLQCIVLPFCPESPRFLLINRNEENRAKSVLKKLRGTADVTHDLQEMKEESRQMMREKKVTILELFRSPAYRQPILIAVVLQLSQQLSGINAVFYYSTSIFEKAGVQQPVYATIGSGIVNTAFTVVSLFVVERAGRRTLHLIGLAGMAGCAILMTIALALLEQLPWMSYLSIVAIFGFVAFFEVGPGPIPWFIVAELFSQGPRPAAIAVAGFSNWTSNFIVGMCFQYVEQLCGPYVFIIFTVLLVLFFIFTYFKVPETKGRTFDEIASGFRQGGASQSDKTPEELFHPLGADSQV

[2] = target: Hexose transporter 1 (Plasmodium falciparum) (UniProt O97467); experiment: ST_JUDE_LEISH: Cytotoxicity at 2uM final concentration against transgenic Leishmania Mexicana promastigotes LmPfHT that are glucose transport deficient and complemented with the Plasmodium falciparum hexose transporter. Activity is measured by DNA content using SYBR green in vitro
[3] = target: Glucose transporter (Leishmania mexicana) (UniProt O61059); experiment: ST_JUDE_LEISH: Cytotoxicity at 2uM final concentration against transgenic Leishmania Mexicana promastigotes LmGT2 that are glucose transport deficient and complemented with the L. Mexicana glucose transporter 2. Activity is measured by DNA content using SYBR green in vitro

| Structure (SMILES) | inhibition [1] | inhibition [2] | inhibition [3] |
| --- | --- | --- | --- |
| CN1CCC(Oc2ccc(CN3CC[C@H](NC(=O)c4ccc(Cl)c(Cl)c4)C3)c3ccccc23)C1 (stereo not given in full) | 2.7% | 4.41% | 3.37% |
| COC(=O)c1cccc(CNCc2ccc(-c3ccc(-c4nc5cc(C(F)(F)F)ccc5[nH]4)cc3)cc2)c1 | 3.94% | 1.94% | 2.35% |
| O=C(NC(CCCN1CCC2(CC1)OCc1ccccc12)c1ccc(Cl)c(Cl)c1)c1cc(C(F)(F)F)cc(C(F)(F)F)c1 (stereo not given) | 1.7% | 0.26% | -2.79% |
| Cc1cccc2nc(-c3ccc(-c4cccc(NCc5cn6cccnc6n5)c4)cc3)[nH]c12 | 2.03% | 0.59% | -2.51% |
| COCc1cc(C)nc2sc(C(=O)Nc3cc(C(C)(C)C)ccc3O)c(N)c12 | 3.32% | 2.62% | -0.92% |
| Cc1[nH]c2ccccc2c1C1CCN(CCCCNC(=O)c2ccc(-c3ccc(C#N)cc3)cc2)CC1 | 11.2% | 9.94% | 10.3% |
| Cc1cc(=NN=Cc2ccccc2F)c2cc(C(F)(F)F)ccc2[nH]1 | 1.67% | 3.04% | 0.5% |
| CCN(CC)/C(=N/C(=N)Nc1ccc(Cl)c(Cl)c1)NCCCCCCN/C(=N\C(=N)Nc1ccc(Cl)c(Cl)c1)N(CC)CC | 1.15% | -1.65% | -1.49% |
| CN(c1ccccc1)S(=O)(=O)c1cccc(NC(=O)c2ccc(-n3ccnc3)c([N+](=O)[O-])c2)c1 | 2.91% | 3.61% | 0.73% |
| COc1ccc(CNC2Cc3ccccc3C2)cc1-c1ccc(OC)c(S(=O)(=O)NCCN2CCCC2)c1 | 1.59% | 1.67% | -1.29% |
| Cc1cccc(-c2cccc3c(NC(=O)N4CCc5cc6nccc(N7CCN8CCC[C@H]8C7)c6cc54)cccc23)n1 | 0.18% | 0.95% | 1.48% |
| COc1ccc2nccc(N(C)CC3(O)CCN(CCc4ccc5c(c4)OCCO5)CC3)c2n1 | 0.49% | 0.73% | 2.16% |
| COc1ccc(OCCCCON2C(=N)N=C(N)NC2(C)C)cc1 | 3.18% | 1.29% | 2.18% |
| N#Cc1ccc(/C=C/C(=O)NCCCCCN2CCN(C(=O)Nc3ccc(Cl)c(C(F)(F)F)c3)CC2)cc1 | 5.8% | 4.08% | 1.97% |
| Cc1cc2nc(-c3ccc(/C=C/C(=O)NCc4ccc(Cl)c(Cl)c4)cc3)[nH]c2cc1C | 8.62% | 8.06% | 4.96% |
| CNC(=O)c1cnc(Nc2ccc(OCC(O)CN(C)C)cc2)nc1Nc1cccc(Br)c1 (stereo not given) | 11.4% | 11.1% | 9.84% |
| CNS(=O)(=O)c1ccc(NC(=O)c2cc(-c3cccnc3)nc3ccc(Br)cc23)cc1 | 2.58% | 2.73% | 3.77% |
| CCC(C)CC(=O)Nc1ccc(OC)c(S(=O)(=O)N[C@@H]2CCN(C#N)C2)c1 (stereo not given in full) | -0.28% | -0.4% | -0.94% |
| C[C@@H](Oc1cc(-n2cnc3cc(SCCN4CCN(C)CC4)ccc32)sc1C(N)=O)c1ccccc1Cl | 35.4% | 40.9% | 23.6% |
| CC(C)C1C(O)=C(c2ccc3ccccc3c2)C(=O)N1CC1CCCCC1 (stereo not given) | 1.23% | 1.04% | -8.52% |

| Structure (SMILES) | inhibition [1] | inhibition [2] | inhibition [3] |
| --- | --- | --- | --- |
| CCCOc1cc2c(cc1OCCC)C(C=Cc1ccc(Cl)cc1Cl)=NC(C)C2 (stereo not given) | 94.6% | 96.7% | 94.4% |
| COc1ccc2ccccc2c1CNCCCCCCNCc1c(OC)ccc2ccccc12 | 1.14% | -0.97% | -3.28% |
| N#Cc1cccc(NC(=O)c2ccc(S(=O)(=O)NCC3CCCN3CC3CCCCC3)cc2)c1 (stereo not given) | 2.47% | 4.27% | 1.88% |
| Cc1ccc(C(=O)Nc2ccc(Nc3ccnc4cc(-c5nccs5)ccc34)cc2O)cc1 | 6.24% | 3.22% | 1.89% |
| Cc1[nH]c(C)c(-c2ccc(Oc3ccc(Cl)cc3)cc2)c(=O)c1Cl | 2.75% | 2.92% | 1.25% |
| Oc1ccc2nc(N3CCNCC3)nc(NCCCc3ccccc3)c2c1 | -0.71% | -0.65% | 0.5% |
| O=C(C=Cc1cn(-c2ccccc2)nc1-c1ccccc1)N1CCN(c2ccncc2)CC1 | 5.75% | 5.64% | 4.62% |
| CCOc1cc(CC)ccc1C1CCN(CCN2CCC(CNC(=O)c3ccc(-c4ccc(C#N)cc4)cc3)CC2)CC1 | 16.2% | 13% | 13.1% |
| COc1cc(-n2cnc3cc(-c4ccc([N+](=O)[O-])cc4)sc3c2=O)ccc1OCCN1CCCC1 | 19.5% | 20% | 16% |
| CCOC(=O)c1ccc(NC(=O)N[C@@H](Cc2ccccc2)C(=O)NC2CCN(Cc3ccc(O)c(OC)c3)C2)cc1 (stereo not given in full) | -2.58% | -1.29% | 3.01% |
| CC(C)(C)CCN1CCC(CNC(=O)c2cc(-c3cccc(C(F)(F)F)c3)cs2)C1 (stereo not given) | 3.1% | 2.95% | -0.8% |
| COc1ccc(C=C2SC(=O)N=C2Nc2ccccc2)c(OC)c1 | 6.71% | 5.61% | 2.58% |
| COc1ccccc1CNC(=O)CCn1c(=O)[nH]c2ccsc2c1=O | 2.58% | 3.17% | 1.36% |
| COc1ccc(-c2cccc(CNC3CCN(CC4Cn5c(=O)ccc6ccc(F)c4c65)CC3)c2)cc1 (stereo not given) | 10.7% | 10% | 8.16% |
| CCC(C)OC(=O)C1=C(C)NC2=C(C(=O)CC(c3ccc(OC)c(OC)c3)C2)C1c1ccc(C)o1 (stereo not given) | 2.36% | 8.1% | 3.8% |
| Cc1cc(NCCc2ccc(O)cc2)nc(NCC(c2ccccc2)c2ccccc2)n1 | 12.9% | 8.92% | 5.19% |
| CCc1c(CCNCCCCCCNCCc2ccc([N+](=O)[O-])cc2)ccc(OC)c1OC | 12.1% | 10.1% | 12.9% |
| COc1cc(NC(=O)/C=C/c2cccc3cc[nH]c23)ccc1OCCN(C(C)C)C(C)C | 2.46% | 1.55% | -2.66% |
| CCn1c(C(C)C)cc2c3c(N)nc(N)nc3ccc21 | 50.6% | 61.1% | 42% |
| Cc1cc(Cl)ccc1OC(C)C(=O)N1CCc2ccccc21 (stereo not given) | -3.17% | 0.81% | -0.66% |
